Measurements as given in PubChem BioAssay (EPA / NIEHS).
Inconclusive results are not listed. The source made the active and inactive calls. The calls were made as follows: active = hit-call score of the fitted dose curve at least 0.9, where 1 is the maximum; inconclusive = response in the unintended direction; inactive = score below 0.9.

What was measured:
[1] = target: human Caspase 2 (CASP2), CASP2 (gene 835) (UniProt P42575); assay: NVS_ENZ_hCASP2: NovaScreen (NVS) Enzymatic Assay for human Caspase 2 (CASP2) (AID 2283135)
human Caspase 2 (CASP2), CASP2 (gene 835), sequence (P42575 whole entry, looked up): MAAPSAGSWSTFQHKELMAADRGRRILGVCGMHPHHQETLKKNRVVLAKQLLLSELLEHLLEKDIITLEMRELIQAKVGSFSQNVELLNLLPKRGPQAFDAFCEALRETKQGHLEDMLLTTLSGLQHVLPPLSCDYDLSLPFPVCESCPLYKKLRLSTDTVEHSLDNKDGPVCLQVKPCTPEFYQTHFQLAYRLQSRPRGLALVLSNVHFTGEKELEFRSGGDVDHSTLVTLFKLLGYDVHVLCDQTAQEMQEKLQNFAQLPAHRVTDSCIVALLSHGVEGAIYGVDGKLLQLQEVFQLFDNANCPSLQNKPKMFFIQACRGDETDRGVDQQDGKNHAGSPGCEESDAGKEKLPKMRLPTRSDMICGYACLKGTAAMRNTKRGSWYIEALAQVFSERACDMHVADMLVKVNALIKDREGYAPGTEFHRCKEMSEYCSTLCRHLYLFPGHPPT
Method in brief: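 Single-point duplicate testing at 25 uM preceded concentration series topping at 50 uM. Activity of the recombinant E. coli-derived protease was followed by fluorescent substrate cleavage 1 h post-dosing, relative to DMSO.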

[2] = target: human Aurora Kinase A - serine/threonine-protein Kinase 6 (AurA), AURKA (gene 6790) (UniProt O14965); assay: NVS_ENZ_hAurA: NovaScreen (NVS) Enzymatic Assay for human Aurora Kinase A - serine/threonine-protein Kinase 6 (AurA) (AID 2283142)
human Aurora Kinase A - serine/threonine-protein Kinase 6 (AurA), AURKA (gene 6790), sequence (O14965 whole entry, looked up): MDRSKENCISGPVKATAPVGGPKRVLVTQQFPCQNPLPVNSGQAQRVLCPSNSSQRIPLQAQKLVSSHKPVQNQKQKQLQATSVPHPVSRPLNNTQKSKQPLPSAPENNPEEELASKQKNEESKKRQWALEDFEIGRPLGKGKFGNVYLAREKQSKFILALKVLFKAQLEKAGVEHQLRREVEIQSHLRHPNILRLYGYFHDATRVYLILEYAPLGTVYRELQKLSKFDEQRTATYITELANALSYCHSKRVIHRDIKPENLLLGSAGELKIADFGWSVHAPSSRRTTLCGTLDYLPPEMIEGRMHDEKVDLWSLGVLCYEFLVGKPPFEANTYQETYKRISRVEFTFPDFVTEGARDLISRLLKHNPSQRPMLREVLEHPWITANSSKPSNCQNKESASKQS
Method in brief: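 Recombinant human AurA activity read by fluorescence after mobility-shift separation of product from substrate; 1 hour incubation. Chemicals first run in duplicate at 25 uM, then concentration series to 50 uM if over threshold; fitted relative to DMSO.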

[3] = target: human Epidermal Growth Factor Receptor (EGFR), EGFR (gene 1956) (UniProt P00533); assay: NVS_ENZ_hEGFR: NovaScreen (NVS) Enzymatic Assay for human Epidermal Growth Factor Receptor (EGFR) (AID 2283151)
human Epidermal Growth Factor Receptor (EGFR), EGFR (gene 1956), sequence (P00533 whole entry, looked up): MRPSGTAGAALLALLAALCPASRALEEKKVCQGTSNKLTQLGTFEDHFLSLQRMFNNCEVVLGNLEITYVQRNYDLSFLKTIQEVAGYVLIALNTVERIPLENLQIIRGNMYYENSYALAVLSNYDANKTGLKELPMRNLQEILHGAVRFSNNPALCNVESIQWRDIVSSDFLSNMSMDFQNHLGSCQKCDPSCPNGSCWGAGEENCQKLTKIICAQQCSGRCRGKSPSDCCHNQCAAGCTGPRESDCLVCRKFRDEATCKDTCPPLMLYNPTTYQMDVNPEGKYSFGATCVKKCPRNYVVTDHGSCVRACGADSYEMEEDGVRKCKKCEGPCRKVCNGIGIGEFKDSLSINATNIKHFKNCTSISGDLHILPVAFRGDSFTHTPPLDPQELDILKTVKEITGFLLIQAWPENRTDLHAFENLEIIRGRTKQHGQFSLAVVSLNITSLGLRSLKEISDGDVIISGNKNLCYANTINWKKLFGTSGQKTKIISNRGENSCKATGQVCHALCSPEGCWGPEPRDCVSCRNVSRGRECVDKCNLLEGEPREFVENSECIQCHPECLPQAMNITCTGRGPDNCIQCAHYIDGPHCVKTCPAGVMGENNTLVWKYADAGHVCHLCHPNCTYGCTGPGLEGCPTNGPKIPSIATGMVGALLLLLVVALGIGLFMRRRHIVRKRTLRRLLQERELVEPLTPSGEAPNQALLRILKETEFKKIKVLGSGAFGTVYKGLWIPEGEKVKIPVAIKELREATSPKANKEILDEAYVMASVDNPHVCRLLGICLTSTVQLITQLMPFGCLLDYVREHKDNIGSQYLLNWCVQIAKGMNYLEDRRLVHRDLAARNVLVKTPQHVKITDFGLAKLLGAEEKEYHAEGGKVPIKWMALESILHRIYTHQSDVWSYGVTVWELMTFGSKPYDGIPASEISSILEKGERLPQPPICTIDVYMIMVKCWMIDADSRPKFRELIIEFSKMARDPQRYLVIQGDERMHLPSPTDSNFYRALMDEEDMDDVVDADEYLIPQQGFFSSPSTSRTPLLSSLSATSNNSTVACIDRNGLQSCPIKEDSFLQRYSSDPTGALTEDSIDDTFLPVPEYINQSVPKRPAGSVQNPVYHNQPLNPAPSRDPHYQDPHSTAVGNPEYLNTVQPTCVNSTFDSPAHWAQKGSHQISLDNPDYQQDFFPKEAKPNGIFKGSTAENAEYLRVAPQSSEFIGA
Method in brief: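 Cell-free kinase assay, fluorescence plus electrophoretic mobility shift separating substrate and product, read 1 hour after dosing; loss of signal vs DMSO. Duplicate screen at 25 uM, then concentration-response to 50 uM.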

[4] = target: human Fibroblast Growth Factor Receptor 1 (FGFR1), FGFR1 (gene 2260) (UniProt P11362); assay: NVS_ENZ_hFGFR1: NovaScreen (NVS) Enzymatic Assay for human Fibroblast Growth Factor Receptor 1 (FGFR1) (AID 2283159)
human Fibroblast Growth Factor Receptor 1 (FGFR1), FGFR1 (gene 2260), sequence (P11362 whole entry, looked up): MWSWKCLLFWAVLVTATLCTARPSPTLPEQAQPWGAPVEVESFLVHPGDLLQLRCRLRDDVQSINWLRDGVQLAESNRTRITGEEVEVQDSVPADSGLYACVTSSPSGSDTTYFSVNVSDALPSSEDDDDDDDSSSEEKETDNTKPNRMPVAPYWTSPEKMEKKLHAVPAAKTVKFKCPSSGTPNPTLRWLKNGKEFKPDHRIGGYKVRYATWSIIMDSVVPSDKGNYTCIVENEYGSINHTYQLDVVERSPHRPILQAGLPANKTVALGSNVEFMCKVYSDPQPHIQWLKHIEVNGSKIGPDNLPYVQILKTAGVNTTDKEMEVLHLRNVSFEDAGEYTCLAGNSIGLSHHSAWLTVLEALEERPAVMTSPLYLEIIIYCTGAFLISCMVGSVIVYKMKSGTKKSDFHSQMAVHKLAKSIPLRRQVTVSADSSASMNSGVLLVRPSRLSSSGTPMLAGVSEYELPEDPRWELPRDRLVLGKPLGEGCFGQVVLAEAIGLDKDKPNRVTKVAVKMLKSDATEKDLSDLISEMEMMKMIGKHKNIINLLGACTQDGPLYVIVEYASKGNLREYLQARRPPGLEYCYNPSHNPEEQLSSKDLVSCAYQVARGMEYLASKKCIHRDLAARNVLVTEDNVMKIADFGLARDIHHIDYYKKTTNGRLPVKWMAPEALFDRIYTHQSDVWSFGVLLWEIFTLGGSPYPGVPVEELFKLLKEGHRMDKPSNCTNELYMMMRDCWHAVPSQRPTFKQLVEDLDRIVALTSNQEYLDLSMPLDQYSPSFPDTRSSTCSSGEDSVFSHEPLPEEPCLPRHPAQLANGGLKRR
Method in brief: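 Cell-free recombinant kinase with fluorescent substrate, product separated by electrophoretic mobility shift; read 1 hour after dosing, loss of signal relative to DMSO. Initial screen in duplicate at 25 uM, actives followed in concentration series.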

[5] = target: Protein deacetylase HDAC6 (Homo sapiens) (UniProt Q9UBN7); assay: NVS_ENZ_hHDAC6: NovaScreen (NVS) Enzymatic Assay for human Histone Deacetylase 6 (HDAC6) (AID 2283164)
Protein deacetylase HDAC6 (Homo sapiens), sequence (Q9UBN7 whole entry, looked up): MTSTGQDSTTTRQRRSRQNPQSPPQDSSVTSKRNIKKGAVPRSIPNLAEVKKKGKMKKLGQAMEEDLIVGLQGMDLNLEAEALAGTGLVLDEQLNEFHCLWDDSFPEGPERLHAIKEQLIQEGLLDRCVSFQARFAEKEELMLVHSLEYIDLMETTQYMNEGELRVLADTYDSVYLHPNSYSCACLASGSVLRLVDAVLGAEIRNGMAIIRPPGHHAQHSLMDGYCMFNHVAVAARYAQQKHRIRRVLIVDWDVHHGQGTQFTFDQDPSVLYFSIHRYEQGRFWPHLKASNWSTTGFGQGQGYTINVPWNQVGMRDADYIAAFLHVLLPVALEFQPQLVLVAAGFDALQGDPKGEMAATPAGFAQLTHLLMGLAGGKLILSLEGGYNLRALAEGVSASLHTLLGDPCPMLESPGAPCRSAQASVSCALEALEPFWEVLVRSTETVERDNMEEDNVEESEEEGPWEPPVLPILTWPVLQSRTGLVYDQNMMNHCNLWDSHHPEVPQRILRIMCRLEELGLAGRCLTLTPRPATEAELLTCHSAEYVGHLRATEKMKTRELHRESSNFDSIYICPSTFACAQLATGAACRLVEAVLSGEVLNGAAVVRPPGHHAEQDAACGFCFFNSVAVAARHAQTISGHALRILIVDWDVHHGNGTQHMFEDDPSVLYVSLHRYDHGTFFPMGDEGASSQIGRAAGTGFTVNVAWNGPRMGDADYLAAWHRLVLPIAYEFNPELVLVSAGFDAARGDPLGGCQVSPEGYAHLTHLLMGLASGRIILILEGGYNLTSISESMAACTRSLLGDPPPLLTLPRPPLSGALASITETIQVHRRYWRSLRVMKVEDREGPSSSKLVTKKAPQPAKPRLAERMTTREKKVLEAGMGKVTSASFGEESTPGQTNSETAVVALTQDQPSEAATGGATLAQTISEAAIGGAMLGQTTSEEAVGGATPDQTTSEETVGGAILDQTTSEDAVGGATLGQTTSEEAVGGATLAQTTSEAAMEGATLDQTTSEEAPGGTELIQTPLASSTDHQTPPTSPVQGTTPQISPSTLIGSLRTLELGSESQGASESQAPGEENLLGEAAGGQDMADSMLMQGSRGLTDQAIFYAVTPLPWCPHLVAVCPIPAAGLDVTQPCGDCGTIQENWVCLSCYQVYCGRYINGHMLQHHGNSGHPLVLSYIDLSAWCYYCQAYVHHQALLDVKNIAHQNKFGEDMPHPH
Method in brief: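 Concentration-response runs up to 50 uM followed a duplicate 25 uM single-point screen. Deacetylase activity of recombinant human HDAC6 read by fluorescence after 1 h, with mobility-shift separation of substrate and product; DMSO as baseline.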

[6] = target: human IkappaB Kinase alpha (IKKa), CHUK (gene 1147) (UniProt O15111); assay: NVS_ENZ_hIKKa: NovaScreen (NVS) Enzymatic Assay for human IkappaB Kinase alpha (IKKa) (AID 2283167)
Method in brief: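 Compounds first run in duplicate at 25 uM, those meeting threshold (e.g. 30% inhibition) retested to maximum 50 uM. Enzyme activity of recombinant IKKa measured by fluorescence with electrophoretic mobility shift separation, 1 hour post-dosing, DMSO baseline.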

[7] = target: human MET Proto-Oncogene, Receptor Tyrosine Kinase (MET), MET (gene 4233) (UniProt P08581); assay: NVS_ENZ_hMet: NovaScreen (NVS) Enzymatic Assay for human MET Proto-Oncogene, Receptor Tyrosine Kinase (MET) (AID 2283180)
Method in brief: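 Hits from a 25 uM duplicate screen were retested in concentration series up to 50 uM. Enzyme activity was measured by fluorescence after electrophoretic separation of product from substrate, 1 h after compound addition, relative to DMSO.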

[8] = target: human p21 Activated Kinase 4 (PAK4), PAK4 (gene 10298) (UniProt O96013); assay: NVS_ENZ_hPAK4: NovaScreen (NVS) Enzymatic Assay for human p21 Activated Kinase 4 (PAK4) (AID 2283189)
Method in brief: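 Extracted PAK4 enzyme activity read by fluorescence with mobility-shift separation 1 h after chemical addition. Duplicate single-concentration screen at 25 uM, DMSO as negative control.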

[9] = target: human Phosphatase and Tensin Homolog (PTEN), PTEN (gene 5728) (UniProt P60484); assay: NVS_ENZ_hPTEN: NovaScreen (NVS) Enzymatic Assay for human Phosphatase and Tensin Homolog (PTEN) (AID 2283203)
human Phosphatase and Tensin Homolog (PTEN), PTEN (gene 5728), sequence (P60484 whole entry, looked up): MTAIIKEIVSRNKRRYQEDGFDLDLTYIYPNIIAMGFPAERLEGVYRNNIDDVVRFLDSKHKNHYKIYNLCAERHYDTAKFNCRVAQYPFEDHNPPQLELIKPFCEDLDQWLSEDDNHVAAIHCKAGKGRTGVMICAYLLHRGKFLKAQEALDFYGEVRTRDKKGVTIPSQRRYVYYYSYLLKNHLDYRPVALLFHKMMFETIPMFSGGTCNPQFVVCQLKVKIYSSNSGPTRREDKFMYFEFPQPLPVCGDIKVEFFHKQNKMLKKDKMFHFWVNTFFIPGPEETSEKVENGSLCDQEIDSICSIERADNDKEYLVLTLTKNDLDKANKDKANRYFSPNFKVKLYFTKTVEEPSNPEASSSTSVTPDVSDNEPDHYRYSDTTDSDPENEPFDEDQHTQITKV
Method in brief: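 Loss of fluorescent product signal after mobility-shift separation reports PTEN activity, recombinant human enzyme, 1 h after compound addition. Single 25 uM duplicate screen, then concentration-response on actives; DMSO baseline.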

[10] = target: human Protein Tyrosine Phosphatase Non-receptor Type 2 (PTPN2), PTPN2 (gene 5771) (UniProt P17706); assay: NVS_ENZ_hPTPN2: NovaScreen (NVS) Enzymatic Assay for human Protein Tyrosine Phosphatase Non-receptor Type 2 (PTPN2) (AID 2283207)
Method in brief: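 Activity measured as fluorescence after mobility-shift separation of substrate and product, 1 h after compound. Duplicate single-point 25 uM primary testing, concentration series for actives; inhibition scored as signal loss relative to DMSO baseline.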

[11] = target: rat Gamma-Aminobutyric Acid Type A Receptor BDZ, alpha 6 site (GABARa6), Gabra6 (gene 29708) (UniProt P30191); assay: NVS_LGIC_rGABARa6: NovaScreen (NVS) Ligand-Gated Ion Channel Assay for rat Gamma-Aminobutyric Acid Type A Receptor BDZ, alpha 6 site (GABARa6) (AID 2283339)
rat Gamma-Aminobutyric Acid Type A Receptor BDZ, alpha 6 site (GABARa6), Gabra6 (gene 29708), sequence (P30191 whole entry, looked up): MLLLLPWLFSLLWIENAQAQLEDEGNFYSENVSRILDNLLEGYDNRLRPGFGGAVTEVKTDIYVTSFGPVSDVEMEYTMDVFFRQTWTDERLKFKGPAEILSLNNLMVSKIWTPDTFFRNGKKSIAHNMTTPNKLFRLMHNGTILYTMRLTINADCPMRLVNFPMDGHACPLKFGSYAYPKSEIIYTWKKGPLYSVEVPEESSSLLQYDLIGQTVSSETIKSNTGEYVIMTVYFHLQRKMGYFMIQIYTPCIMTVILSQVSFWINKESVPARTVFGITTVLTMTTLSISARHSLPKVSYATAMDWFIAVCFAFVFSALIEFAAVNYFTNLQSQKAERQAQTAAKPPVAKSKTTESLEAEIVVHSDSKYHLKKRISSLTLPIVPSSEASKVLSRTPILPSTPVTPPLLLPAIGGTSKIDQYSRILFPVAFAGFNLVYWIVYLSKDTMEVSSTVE
Method in brief: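 Actives from a 25 uM duplicate screen were retested in concentration series (max 50 uM). Specific radioligand displacement from rat cerebellar membranes was counted by filter-based scintillation at 1 h; DMSO served as baseline.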

[12] = target: rat Monoamine Oxidase, MAO-B, Central (MAOBC), Maob (gene 25750) (UniProt P19643); assay: NVS_ENZ_rMAOBC: NovaScreen (NVS) Enzymatic Assay for rat Monoamine Oxidase, MAO-B, Central (MAOBC) (AID 2283238)
Method in brief: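 Actives from a duplicate 25 uM screen went on to singleton concentration-response with a 50 uM maximum. Enzyme source was rat brain tissue MAO-B, assayed cell-free. Radiolabelled product was counted by scintillation 1.17 h post-dose, with signal loss relative to DMSO.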

[13] = target: rat Neurotensin Receptor (NTS), Ntsr1 (gene 366274) (UniProt P20789); assay: NVS_GPCR_rNTS: NovaScreen (NVS) G Protein-Coupled Receptor Assay for rat Neurotensin Receptor (NTS) (AID 2283308)
Method in brief: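 Single-point duplicates at 25 uM, then concentration series to 50 uM max for hits, measured radioligand displacement on rat forebrain membrane preparations. Bound label counted by filtration scintillation at 1 h; signal loss relative to DMSO fitted.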

[14] = target: human Neonicotinoid receptor (NNR), CHRNA2 (gene 1135) (UniProt Q15822); assay: NVS_LGIC_hNNR_NBungSens: NovaScreen (NVS) Ligand-Gated Ion Channel Assay for human Neonicotinoid receptor (NNR) (AID 2283313)
Method in brief: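 Compounds first screened in duplicate at 25 uM, then actives re-tested in single-replicate dose series up to 50 uM. Binding measured as displacement of specific radioligand from neuroblastoma membrane receptors after 2 h, scintillation read on filters.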

[15] = target: human Caspase 10 (CASP10), CASP10 (gene 843) (UniProt Q92851); assay: NVS_ENZ_hCASP10: NovaScreen (NVS) Enzymatic Assay for human Caspase 10 (CASP10) (AID 2283133)
Method in brief: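 Fluorescence-intensity enzyme read-out of E. coli-expressed CASP10 activity, 1 h after compound. Single-point duplicates at 25 uM preceded concentration-response testing (top 50 uM) of hits; inhibition expressed as signal loss versus DMSO.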

[16] = target: human Tyrosine Protein Kinase Receptor Tie-2 (Tie2), TEK (gene 7010) (UniProt Q02763); assay: NVS_ENZ_hTie2: NovaScreen (NVS) Enzymatic Assay for human Tyrosine Protein Kinase Receptor Tie-2 (Tie2) (AID 2283225)
Method in brief: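 Substrate and product were separated by mobility shift and detected by fluorescence after a 1-hour reaction with recombinant Tie2. Chemicals passing a 25 uM single-point screen were titrated to a maximum of 50 uM. Results were normalized to DMSO baseline.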

[17] = target: Voltage-dependent N-type calcium channel subunit alpha-1B (Rattus norvegicus) (UniProt Q02294); assay: NVS_IC_rCaChN: NovaScreen (NVS) Ion Channel Assay for rat Calcium Channel, Type N (CaChN) (AID 2283317)
[18] = target: rat Oxytocin Receptor (OXT), Oxtr (gene 25342) (UniProt P70536); assay: NVS_GPCR_rOXT: NovaScreen (NVS) G Protein-Coupled Receptor Assay for rat Oxytocin Receptor (OXT) (AID 2283330)
Method in brief: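 Binding to rat uterine membrane receptor was followed by scintillation counting of filter-trapped radioligand after 1 h. A 25 uM duplicate single-point screen preceded concentration series with a top of 50 uM. Signal loss was analysed relative to DMSO.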

[19] = target: human Ephrin type-B Receptor 2 (EphB2), EPHB2 (gene 2048) (UniProt P29323); assay: NVS_ENZ_hEphB2: NovaScreen (NVS) Enzymatic Assay for human Ephrin type-B Receptor 2 (EphB2) (AID 2283156)
Method in brief: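 Compounds were first tested in duplicate at 25 uM, with hits rerun singly in concentration series up to 50 uM. Enzyme activity on fluorescent substrate was read at 1 h by mobility-shift separation, scored as signal loss relative to DMSO.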

PPP2CA (gene 5515) = PPP2CA (gene 5515) (UniProt P67775); assay: NVS_ENZ_hPPP2CA: NovaScreen (NVS) Enzymatic Assay for human Protein Phosphatase 2 Aatalytic subunit Alpha (PPP2CA) (AID 2283199)
Method in brief: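 Cell-free phosphatase activity: fluorescent substrate turnover by recombinant human enzyme, resolved by mobility shift at 1.33 h. Compounds passing the 25 uM duplicate primary screen were rerun in singleton series with a 50 uM top concentration.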

[20] = target: human Raf-1 Proto-Oncogene, serine/threonine Kinase (RAF1), RAF1 (gene 5894) (UniProt P04049); assay: NVS_ENZ_hRAF1: NovaScreen (NVS) Enzymatic Assay for human Raf-1 Proto-Oncogene, serine/threonine Kinase (RAF1) (AID 2283216)
Method in brief: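 Single-point screening at 25 uM (duplicate), followed by singleton concentration-response to 50 uM maximum for chemicals exceeding threshold. Enzyme activity from fluorescent substrate-product mobility-shift separation after 1 h, relative to DMSO.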

[21] = target: human Protein Tyrosine Phosphatase Receptor Type C (PTPRC), PTPRC (gene 5788) (UniProt P08575); assay: NVS_ENZ_hPTPRC: NovaScreen (NVS) Enzymatic Assay for human Protein Tyrosine Phosphatase Receptor Type C (PTPRC) (AID 2283212)
Method in brief: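 Absorbance-based phosphatase activity of human PTPRC protein extracted from yeast was measured 1 h post-dosing. Compounds first tested at 25 uM in duplicate, then those passing threshold in singleton concentration series to 50 uM.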

[22] = target: rat Corticotropin Releasing Factor Receptor (CRF), Crhr1 (gene 58959) (UniProt P35353); assay: NVS_GPCR_rCRF: NovaScreen (NVS) G Protein-Coupled Receptor Assay for rat Corticotropin Releasing Factor Receptor (CRF) (AID 2283300)
Method in brief: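 Single-concentration (25 uM, duplicate) radioligand binding on rat cortical membrane preparations, counted by scintillation after 2 h. Activity scored as signal loss relative to DMSO negative control.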

SMILES: CCCC(CCC)C(=O)O
- outcome [1]: inactive
- outcome [2]: inactive
- outcome [3]: inactive
- outcome [4]: inactive
- outcome [5]: inactive
- outcome [6]: inactive
- outcome [7]: inactive
- outcome [8]: inactive
- outcome [9]: inactive
- outcome [10]: inactive
- outcome [11]: inactive

SMILES: CCc1cccc(CC)c1N
- outcome [1]: inactive
- outcome [4]: inactive

SMILES: CCOC(=O)c1ccc(O)cc1
- outcome [1]: inactive
- outcome [4]: inactive
- outcome [12]: inactive

SMILES: COc1cc(S(=O)(=O)O)c(C)cc1N=Nc1c(O)ccc2cc(S(=O)(=O)O)ccc12
- AC50 [1]: 6.73 µM (active)
- AC50 [13]: 16.8 µM (active)
- AC50 [14]: 16.7 µM (active)

SMILES: Cc1nc(C)nc(N2C[C@@H](C)N(c3ccnc([C@@H](C)O)n3)[C@@H](C)C2)n1
- outcome [1]: inactive
- outcome [9]: inactive

SMILES: C[Si]1(C)O[Si](C)(C)O[Si](C)(C)O[Si](C)(C)O1
- outcome [15]: inactive
- outcome [16]: inactive
- outcome [11]: inactive

SMILES: CN(C)CCCN(C)CCCN(C)C
- outcome [1]: inactive
- outcome [17]: inactive

SMILES: CC(C)(O)c1coc(S(=O)(=O)NC(=O)Nc2c3c(cc4c2CCC4)CCC3)c1
- outcome [1]: inactive
- outcome [9]: inactive

SMILES: O=S1(=O)CCCO1
- outcome [2]: inactive

SMILES: CC(C)COC(=O)CCCCC(=O)OCC(C)C
- outcome [1]: inactive
- outcome [17]: inactive

SMILES: CO[C@H]1/C=C/O[C@@]2(C)Oc3c(C)c(O)c4c(O)c(c(/C=N/N5CCN(C)CC5)c(O)c4c3C2=O)NC(=O)/C(C)=C\C=C\[C@H](C)[C@H](O)[C@@H](C)[C@@H](O)[C@@H](C)[C@H](OC(C)=O)[C@@H]1C
- outcome [1]: inactive

SMILES: CCN(CC)C(=O)c1cc(S(=O)(=O)Cc2ccccc2)c(N2CCC(c3ccccc3)CC2)cc1N(CC)CCN(C)C
- outcome [1]: inactive
- outcome [4]: inactive
- AC50 [18]: 6.13 µM (active)

SMILES: O=C(O)CCN(C1(C(=O)NO)CCCC1)S(=O)(=O)c1ccc(Oc2ccc(F)cc2)cc1
- outcome [1]: inactive

SMILES: Cc1ccc(C(C)(C)C)c(O)c1
- outcome [1]: inactive

SMILES: Cc1ccc(N)cc1O
- outcome [2]: inactive
- outcome [3]: inactive
- outcome [19]: inactive
- outcome [5]: inactive
- outcome (PPP2CA (gene 5515)): inactive
- outcome [20]: inactive

SMILES: Cc1oc(-c2ccccc2)nc1CCOc1cccc2c1ccn2CCC(=O)O
- outcome [1]: inactive
- AC50 [21]: 5.98 µM (active)
- outcome [22]: inactive
- outcome [17]: inactive
